This is an account of results in ChEMBL document CHEMBL1961873, “Compounds: GSK PKIS; Assays: Nanosyn kinase panel” (2012).

For orientation: inhibition means the drop in the measured response relative to a control, in per cent.

Experiment [1] addresses T1, Inhibitor of nuclear factor kappa-B kinase subunit epsilon (Homo sapiens) (UniProt Q14164).
T1 sequence (whole entry): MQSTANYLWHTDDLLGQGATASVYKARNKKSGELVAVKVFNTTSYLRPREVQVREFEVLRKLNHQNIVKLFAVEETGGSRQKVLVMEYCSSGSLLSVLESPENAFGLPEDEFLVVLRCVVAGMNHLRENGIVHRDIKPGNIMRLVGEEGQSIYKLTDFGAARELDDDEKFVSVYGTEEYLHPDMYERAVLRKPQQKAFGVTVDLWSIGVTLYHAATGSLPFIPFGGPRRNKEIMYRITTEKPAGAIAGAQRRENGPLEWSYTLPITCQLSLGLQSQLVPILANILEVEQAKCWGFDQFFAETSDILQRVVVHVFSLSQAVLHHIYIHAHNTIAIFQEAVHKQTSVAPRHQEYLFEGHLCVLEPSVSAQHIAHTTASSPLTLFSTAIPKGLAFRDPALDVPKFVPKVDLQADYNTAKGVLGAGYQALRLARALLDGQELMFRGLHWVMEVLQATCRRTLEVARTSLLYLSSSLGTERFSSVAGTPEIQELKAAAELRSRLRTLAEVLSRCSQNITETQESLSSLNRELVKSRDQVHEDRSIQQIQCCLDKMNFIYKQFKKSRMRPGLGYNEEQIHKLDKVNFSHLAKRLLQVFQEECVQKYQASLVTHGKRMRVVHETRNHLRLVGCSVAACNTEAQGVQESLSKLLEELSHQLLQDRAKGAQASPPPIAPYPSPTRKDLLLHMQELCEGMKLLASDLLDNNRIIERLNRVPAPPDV
To be noted: at 1 µM.

Experiment [2] deals with T2, Serine/threonine-protein kinase Nek1 (Homo sapiens) (UniProt Q96PY6).
T2 sequence (whole entry): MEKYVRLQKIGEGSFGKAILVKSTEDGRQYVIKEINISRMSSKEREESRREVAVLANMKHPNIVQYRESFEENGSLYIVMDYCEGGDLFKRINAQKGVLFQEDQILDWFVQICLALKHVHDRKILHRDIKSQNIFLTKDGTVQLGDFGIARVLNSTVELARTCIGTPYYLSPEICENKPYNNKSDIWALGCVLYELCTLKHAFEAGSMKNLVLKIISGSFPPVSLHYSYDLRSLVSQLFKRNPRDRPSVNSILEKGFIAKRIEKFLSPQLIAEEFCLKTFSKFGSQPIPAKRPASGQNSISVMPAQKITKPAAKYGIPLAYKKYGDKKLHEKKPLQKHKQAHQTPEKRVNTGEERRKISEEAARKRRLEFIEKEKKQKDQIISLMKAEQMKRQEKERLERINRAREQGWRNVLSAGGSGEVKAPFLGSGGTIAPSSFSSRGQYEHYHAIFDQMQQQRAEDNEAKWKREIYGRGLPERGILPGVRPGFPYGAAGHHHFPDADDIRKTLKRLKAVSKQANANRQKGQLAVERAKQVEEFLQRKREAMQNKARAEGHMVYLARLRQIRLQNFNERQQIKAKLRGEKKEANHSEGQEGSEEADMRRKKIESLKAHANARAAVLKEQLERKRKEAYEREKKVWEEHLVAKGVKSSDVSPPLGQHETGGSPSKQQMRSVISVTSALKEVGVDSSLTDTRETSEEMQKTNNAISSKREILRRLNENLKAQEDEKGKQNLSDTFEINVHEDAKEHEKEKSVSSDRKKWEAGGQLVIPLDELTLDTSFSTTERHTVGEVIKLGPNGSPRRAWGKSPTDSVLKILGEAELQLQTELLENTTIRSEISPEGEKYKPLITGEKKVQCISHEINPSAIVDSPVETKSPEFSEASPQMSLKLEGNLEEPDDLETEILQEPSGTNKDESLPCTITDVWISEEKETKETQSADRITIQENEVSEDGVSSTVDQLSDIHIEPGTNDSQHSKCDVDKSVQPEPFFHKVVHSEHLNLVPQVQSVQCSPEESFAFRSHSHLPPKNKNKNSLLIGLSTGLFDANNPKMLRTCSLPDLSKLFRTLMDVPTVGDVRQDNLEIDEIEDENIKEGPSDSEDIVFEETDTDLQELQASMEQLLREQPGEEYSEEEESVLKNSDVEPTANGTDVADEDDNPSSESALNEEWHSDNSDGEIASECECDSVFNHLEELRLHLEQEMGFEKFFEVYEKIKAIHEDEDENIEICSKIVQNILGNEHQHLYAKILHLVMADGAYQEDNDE
The conditions noted are these: at 0.1 µM.

Experiment [3] concerns the target T2, Serine/threonine-protein kinase Nek1 (Homo sapiens). To be noted: at 1 µM.
For experiment [4], the target named is T3, Serine/threonine-protein kinase Nek2 (Homo sapiens) (UniProt P51955).
T3 sequence (whole entry): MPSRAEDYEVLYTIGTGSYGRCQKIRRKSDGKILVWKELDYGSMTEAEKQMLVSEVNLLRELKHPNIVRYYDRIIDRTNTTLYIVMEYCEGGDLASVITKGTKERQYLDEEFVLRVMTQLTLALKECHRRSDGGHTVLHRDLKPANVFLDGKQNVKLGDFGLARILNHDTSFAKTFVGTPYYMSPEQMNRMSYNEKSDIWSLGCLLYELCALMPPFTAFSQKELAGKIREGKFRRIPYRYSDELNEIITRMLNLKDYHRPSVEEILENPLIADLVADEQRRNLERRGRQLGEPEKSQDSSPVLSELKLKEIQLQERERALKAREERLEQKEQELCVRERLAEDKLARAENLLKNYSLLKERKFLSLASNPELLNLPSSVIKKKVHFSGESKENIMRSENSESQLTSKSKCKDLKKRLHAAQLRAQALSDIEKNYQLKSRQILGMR
To be noted: at 0.1 µM.

The target in experiment [5] is T3, Serine/threonine-protein kinase Nek2 (Homo sapiens). The conditions noted are these: at 1 µM.
Experiment [6] deals with Serine/threonine-protein kinase Nek6 (Homo sapiens) (UniProt Q9HC98). To be noted: at 0.1 µM.
Serine/threonine-protein kinase Nek6 (Homo sapiens), sequence (Q9HC98 whole entry): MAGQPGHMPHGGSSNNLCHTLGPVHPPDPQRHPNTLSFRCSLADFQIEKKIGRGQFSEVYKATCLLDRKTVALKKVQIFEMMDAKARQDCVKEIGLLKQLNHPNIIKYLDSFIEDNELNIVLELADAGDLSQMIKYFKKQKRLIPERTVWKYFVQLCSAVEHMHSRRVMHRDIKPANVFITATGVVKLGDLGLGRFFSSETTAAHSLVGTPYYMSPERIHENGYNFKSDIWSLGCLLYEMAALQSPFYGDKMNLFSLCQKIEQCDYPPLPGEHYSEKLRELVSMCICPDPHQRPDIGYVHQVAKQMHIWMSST
For experiment [7] the target is unchanged. To be noted: at 1 µM.
In experiment [8] the target is Serine/threonine-protein kinase Nek7 (Homo sapiens) (UniProt Q8TDX7). To be noted: at 0.1 µM.
Serine/threonine-protein kinase Nek7 (Homo sapiens), sequence (Q8TDX7 whole entry, looked up): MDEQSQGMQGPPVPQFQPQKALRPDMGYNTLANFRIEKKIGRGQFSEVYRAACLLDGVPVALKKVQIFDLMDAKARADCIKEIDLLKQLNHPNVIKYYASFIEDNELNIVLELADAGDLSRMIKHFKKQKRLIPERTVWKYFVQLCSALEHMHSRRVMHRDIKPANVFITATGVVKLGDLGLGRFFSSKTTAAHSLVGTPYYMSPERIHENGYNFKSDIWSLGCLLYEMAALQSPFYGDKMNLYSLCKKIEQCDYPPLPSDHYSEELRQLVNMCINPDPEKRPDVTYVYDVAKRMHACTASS
Experiment [9] shares this target. To be noted: at 1 µM.
Experiment [10] concerns the target T4, Serine/threonine-protein kinase Nek9 (Homo sapiens) (UniProt Q8TD19).
T4 sequence (whole entry): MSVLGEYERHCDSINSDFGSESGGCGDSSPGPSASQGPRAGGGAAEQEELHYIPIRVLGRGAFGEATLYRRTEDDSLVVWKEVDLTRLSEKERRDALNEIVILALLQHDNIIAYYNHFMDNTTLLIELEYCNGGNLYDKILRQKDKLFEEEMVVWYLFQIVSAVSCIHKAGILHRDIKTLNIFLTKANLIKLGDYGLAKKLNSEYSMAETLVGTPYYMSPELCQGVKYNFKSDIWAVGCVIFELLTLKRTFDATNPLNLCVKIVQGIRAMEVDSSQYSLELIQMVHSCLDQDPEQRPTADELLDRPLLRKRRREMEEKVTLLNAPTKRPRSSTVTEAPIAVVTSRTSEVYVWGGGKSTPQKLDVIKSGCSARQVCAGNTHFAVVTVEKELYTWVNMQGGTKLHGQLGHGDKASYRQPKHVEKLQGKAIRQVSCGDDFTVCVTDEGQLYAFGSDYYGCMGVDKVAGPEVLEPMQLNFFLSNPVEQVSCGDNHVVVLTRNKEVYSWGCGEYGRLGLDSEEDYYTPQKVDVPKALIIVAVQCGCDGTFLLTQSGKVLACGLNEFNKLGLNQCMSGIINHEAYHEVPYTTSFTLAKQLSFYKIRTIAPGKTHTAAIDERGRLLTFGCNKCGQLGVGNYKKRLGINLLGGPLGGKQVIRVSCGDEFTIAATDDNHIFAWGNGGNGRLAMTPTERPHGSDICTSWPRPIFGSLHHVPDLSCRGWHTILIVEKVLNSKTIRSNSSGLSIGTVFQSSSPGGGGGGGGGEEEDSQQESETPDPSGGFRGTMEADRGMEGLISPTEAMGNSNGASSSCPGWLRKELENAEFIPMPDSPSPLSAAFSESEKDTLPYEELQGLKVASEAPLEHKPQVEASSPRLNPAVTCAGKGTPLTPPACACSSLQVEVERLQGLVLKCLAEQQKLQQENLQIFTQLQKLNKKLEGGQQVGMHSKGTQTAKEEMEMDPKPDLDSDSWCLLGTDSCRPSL
The conditions noted are these: at 0.1 µM.

In experiment [11] the target is T4, Serine/threonine-protein kinase Nek9 (Homo sapiens). The conditions noted are these: at 1 µM.
Experiment [12] deals with Serine/threonine-protein kinase PLK1 (Homo sapiens) (UniProt P53350). To be noted: at 0.1 µM.
Serine/threonine-protein kinase PLK1 (Homo sapiens), sequence (P53350 whole entry): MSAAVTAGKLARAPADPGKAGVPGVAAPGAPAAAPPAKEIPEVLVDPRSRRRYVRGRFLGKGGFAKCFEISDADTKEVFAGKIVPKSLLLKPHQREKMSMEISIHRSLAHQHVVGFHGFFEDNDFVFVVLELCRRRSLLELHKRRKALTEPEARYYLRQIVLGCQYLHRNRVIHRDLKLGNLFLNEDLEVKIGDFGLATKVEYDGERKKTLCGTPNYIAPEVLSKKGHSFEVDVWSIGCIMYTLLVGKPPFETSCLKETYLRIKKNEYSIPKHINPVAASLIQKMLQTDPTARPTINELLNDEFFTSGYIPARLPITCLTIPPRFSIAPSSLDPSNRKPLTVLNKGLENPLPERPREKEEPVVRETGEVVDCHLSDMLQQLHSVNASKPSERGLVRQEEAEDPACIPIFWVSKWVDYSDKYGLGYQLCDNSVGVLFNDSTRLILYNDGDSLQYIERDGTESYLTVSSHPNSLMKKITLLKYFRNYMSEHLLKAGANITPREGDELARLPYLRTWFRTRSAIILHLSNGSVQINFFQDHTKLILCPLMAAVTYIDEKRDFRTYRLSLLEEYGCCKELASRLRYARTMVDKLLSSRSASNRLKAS
Experiment [13] shares this target. The conditions noted are these: at 1 µM.
For experiment [14], the target named is T5, Dual specificity protein kinase TTK (Homo sapiens) (UniProt P33981).
T5 sequence (whole entry): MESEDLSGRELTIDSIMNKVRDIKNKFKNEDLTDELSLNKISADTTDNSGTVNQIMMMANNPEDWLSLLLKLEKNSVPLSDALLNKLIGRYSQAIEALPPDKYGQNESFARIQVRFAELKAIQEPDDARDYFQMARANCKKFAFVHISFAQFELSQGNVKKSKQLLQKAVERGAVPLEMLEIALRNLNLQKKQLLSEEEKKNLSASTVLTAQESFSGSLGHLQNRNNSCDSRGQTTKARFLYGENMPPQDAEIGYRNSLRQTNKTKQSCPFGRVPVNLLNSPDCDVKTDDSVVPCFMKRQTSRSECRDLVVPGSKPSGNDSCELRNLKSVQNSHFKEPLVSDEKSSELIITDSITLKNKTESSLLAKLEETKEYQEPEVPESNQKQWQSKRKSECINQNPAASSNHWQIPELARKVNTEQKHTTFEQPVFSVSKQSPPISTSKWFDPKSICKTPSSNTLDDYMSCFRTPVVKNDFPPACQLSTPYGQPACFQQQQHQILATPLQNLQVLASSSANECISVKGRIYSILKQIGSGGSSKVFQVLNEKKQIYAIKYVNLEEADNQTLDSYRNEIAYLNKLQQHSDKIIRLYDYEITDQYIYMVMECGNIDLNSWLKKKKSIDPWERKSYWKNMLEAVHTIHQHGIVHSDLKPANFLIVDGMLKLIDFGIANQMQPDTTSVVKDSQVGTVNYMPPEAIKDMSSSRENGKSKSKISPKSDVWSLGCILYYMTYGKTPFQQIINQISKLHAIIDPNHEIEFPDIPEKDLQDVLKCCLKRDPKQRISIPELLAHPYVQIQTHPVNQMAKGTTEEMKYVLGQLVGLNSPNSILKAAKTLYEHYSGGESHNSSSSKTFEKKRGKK
To be noted: at 0.1 µM.

Experiment [15] concerns T6, Receptor-type tyrosine-protein kinase FLT3 (Homo sapiens), P36888 [D835Y].
T6 sequence (whole entry): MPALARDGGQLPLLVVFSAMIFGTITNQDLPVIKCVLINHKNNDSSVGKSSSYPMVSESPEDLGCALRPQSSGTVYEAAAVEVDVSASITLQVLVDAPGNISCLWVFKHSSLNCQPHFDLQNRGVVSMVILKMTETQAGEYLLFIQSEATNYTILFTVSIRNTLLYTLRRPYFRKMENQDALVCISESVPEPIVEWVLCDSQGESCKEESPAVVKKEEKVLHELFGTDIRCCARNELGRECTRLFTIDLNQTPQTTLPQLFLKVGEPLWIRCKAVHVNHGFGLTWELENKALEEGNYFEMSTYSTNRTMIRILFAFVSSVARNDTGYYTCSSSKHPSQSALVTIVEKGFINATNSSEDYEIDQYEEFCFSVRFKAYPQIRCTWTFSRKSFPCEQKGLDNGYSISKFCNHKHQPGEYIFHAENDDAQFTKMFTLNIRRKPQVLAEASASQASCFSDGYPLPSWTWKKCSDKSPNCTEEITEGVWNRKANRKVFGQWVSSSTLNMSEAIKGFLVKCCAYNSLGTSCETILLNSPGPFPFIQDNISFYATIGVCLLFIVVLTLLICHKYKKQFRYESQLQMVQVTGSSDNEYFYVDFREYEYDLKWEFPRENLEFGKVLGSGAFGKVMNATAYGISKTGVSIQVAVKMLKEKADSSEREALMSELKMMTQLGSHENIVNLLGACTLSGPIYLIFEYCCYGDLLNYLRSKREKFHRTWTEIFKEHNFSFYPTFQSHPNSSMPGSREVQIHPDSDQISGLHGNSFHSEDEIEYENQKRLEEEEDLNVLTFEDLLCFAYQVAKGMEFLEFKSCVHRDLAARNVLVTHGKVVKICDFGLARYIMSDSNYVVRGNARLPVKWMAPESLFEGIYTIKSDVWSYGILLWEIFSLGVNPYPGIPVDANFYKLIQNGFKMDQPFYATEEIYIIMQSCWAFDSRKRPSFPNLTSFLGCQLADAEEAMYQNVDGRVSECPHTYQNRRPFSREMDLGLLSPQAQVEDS
The conditions noted are these: at 1 µM.

The target of experiment [16] is Vascular endothelial growth factor receptor 3 (Homo sapiens) (UniProt P35916). To be noted: at 0.1 µM.
Vascular endothelial growth factor receptor 3 (Homo sapiens), sequence (P35916 whole entry): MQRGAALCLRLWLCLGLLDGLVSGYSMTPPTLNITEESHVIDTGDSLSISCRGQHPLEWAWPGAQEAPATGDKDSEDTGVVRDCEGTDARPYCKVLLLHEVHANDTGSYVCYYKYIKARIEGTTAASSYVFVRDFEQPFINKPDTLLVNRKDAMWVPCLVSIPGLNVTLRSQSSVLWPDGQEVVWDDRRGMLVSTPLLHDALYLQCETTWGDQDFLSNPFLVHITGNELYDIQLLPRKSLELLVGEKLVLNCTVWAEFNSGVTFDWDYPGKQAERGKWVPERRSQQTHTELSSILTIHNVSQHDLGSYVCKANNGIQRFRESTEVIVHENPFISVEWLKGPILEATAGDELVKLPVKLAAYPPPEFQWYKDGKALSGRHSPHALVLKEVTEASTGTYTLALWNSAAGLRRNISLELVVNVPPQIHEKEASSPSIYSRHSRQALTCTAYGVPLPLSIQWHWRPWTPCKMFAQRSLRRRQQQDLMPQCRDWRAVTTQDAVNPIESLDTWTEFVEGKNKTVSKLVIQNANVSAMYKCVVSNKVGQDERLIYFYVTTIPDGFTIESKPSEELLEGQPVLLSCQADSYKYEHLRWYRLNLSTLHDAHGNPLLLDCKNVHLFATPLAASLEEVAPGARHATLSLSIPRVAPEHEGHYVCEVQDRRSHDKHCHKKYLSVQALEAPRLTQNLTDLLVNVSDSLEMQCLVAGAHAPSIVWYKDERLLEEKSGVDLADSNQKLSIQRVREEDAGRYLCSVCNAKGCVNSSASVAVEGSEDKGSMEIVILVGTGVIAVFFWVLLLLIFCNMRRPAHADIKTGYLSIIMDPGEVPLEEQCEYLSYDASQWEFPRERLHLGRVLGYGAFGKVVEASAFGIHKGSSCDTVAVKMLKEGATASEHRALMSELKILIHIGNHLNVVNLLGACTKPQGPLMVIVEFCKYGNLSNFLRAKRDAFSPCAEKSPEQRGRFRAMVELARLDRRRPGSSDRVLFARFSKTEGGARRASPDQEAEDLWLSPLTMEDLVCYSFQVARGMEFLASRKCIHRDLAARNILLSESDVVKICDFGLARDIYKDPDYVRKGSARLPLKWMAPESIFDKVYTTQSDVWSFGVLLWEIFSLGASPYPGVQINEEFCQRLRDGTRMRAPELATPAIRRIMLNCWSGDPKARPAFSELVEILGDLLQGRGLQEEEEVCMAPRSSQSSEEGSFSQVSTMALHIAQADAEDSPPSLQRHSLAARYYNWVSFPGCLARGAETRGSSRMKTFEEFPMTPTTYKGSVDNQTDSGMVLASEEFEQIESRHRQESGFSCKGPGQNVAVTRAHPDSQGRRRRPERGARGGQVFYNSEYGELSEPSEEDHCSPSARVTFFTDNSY
The target is the same in experiment [17]. The conditions noted are these: at 1 µM.
The target in experiment [18] is Macrophage colony-stimulating factor 1 receptor (Homo sapiens) (UniProt P07333). To be noted: at 0.1 µM.
Macrophage colony-stimulating factor 1 receptor (Homo sapiens), sequence (P07333 whole entry): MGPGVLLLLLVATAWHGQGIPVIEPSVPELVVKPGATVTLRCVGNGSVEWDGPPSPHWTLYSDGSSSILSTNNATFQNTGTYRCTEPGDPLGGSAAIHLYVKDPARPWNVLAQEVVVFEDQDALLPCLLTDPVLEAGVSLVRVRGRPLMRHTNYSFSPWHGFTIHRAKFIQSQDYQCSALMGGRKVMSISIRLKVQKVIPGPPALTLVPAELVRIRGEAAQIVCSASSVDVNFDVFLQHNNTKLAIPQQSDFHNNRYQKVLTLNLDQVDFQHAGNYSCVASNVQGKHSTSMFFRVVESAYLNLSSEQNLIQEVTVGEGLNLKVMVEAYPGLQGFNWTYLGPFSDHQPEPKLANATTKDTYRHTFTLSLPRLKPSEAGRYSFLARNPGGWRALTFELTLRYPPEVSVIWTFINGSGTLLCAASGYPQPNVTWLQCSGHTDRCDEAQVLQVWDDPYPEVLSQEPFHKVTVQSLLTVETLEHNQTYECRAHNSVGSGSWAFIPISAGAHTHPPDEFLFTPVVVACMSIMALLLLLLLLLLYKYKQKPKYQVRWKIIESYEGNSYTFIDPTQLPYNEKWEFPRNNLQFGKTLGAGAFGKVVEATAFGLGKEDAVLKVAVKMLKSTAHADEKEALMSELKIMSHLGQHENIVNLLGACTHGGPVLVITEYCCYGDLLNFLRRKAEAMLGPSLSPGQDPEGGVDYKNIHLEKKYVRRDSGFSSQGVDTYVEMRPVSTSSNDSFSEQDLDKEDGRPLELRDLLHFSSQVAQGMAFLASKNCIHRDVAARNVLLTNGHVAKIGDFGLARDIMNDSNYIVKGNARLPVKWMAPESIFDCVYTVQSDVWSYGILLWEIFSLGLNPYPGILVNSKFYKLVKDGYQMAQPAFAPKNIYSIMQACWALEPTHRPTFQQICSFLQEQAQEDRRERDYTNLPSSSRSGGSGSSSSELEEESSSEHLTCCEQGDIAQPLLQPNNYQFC
For experiment [19] the target is unchanged. The conditions noted are these: at 1 µM.
For experiment [20], the target named is Tyrosine-protein kinase Fyn (Homo sapiens) (UniProt P06241). The conditions noted are these: at 0.1 µM.
Tyrosine-protein kinase Fyn (Homo sapiens), sequence (P06241 2-537 limits assumed): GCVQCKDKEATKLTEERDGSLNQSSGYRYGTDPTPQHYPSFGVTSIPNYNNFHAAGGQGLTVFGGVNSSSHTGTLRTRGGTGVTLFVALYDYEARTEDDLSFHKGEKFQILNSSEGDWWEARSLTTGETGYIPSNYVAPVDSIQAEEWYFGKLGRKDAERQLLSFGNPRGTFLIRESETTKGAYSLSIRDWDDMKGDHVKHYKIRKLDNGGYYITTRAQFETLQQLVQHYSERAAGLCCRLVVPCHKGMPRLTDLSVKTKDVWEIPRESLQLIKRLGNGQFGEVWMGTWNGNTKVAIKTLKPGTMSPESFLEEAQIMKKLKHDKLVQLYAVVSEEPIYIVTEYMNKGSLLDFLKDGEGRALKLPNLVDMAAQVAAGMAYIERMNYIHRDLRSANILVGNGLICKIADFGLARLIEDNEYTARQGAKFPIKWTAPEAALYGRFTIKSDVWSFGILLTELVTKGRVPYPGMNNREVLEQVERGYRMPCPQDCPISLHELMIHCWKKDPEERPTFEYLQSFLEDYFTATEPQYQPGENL

For `NC(=O)c1ccc2c(-c3ccnc(NCCCO)n3)c(-c3ccc(F)cc3)nn2c1`, the inhibition in experiment [1] came to 3.59%; in experiment [2], 2.6%; in experiment [3], 3.93%; in [4], 5.07%; in experiment [5] it was 6.59%; in experiment [6], 1.23%. Besides, the inhibition in experiment [7] was -0.99%; in [8], 6.38%; in [9] it was 4.14%; in [10], 5.71%; in experiment [11], 5.15%; in [12] it was 3.87%. Also, the inhibition in experiment [13] was 4.03%; in experiment [14] it was 14%; in experiment [15], -0.97%; in experiment [16], 2.83%; in experiment [17], 1.06%; in experiment [18], 5.2%. For the same molecule, the figures for the inhibition in experiment [19] and in experiment [20] were 8.64% and 2.14%, respectively.
